Screening results: PubChem, National Center for Advancing Translational Sciences (NCATS)
This is a sample that favours compounds with a hit; in the whole collection about 10% have one here.
SW480 rerep = induces DNA re-replication in SW480 colon adenocarcinoma cells. SW480 DNA re-replication, Hoechst DNA content imaging, 48 h. Potency, µM (series often up to 46.1 µM), most hits filed as activators. 340,000 compounds, 1.8% hits. AID 624297; also: nearly all actives have a fitted effect of over 55% in size
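Readout is total intensity of Hoechst-stained nuclei, excited at 405 nm and collected at 500-530 nm. Compound treatment lasted 48 hr at 37 C in 5% CO2 before staining.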
MCF10A rereplic = inducers of DNA re-replication in MCF 10A breast cells. MCF 10A DNA re-replication, Hoechst nuclear intensity, 48 h. Potency, µM (highest dose often 46.1 µM), most hits filed as activators. 350,000 compounds, 2.9% hits. AID 624296; also: nearly all actives have a fitted effect of over 50% in size
VP16 counter = inhibits Gal4-VP16 luciferase reporter, ROR gamma counter-screen; Drosophila S2 Gal4-VP16 UAS-luciferase, luminescence, 20 h; Potency, µM (series often up to 53.6 µM), usual class: inhibitors; 310,000 compounds, 3.5% hits;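 also: Gal4-VP16 expression switched on by copper sulfate through the metallothionein promoter; nearly all actives have a fitted effect of over 50% in size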
RORg inh = blocks mouse ROR gamma transcriptional activity; Drosophila S2 Gal4-RORgamma UAS-luciferase reporter, 20 h; 310,000 compounds, 5.4% hits; P51450; Potency, µM (titrated, usually from 53.6 µM), usual class: inhibitors; also: nearly all actives have a fitted effect of over 60% in size
Target sequence (P51450 whole entry, looked up, the tested form may be a part): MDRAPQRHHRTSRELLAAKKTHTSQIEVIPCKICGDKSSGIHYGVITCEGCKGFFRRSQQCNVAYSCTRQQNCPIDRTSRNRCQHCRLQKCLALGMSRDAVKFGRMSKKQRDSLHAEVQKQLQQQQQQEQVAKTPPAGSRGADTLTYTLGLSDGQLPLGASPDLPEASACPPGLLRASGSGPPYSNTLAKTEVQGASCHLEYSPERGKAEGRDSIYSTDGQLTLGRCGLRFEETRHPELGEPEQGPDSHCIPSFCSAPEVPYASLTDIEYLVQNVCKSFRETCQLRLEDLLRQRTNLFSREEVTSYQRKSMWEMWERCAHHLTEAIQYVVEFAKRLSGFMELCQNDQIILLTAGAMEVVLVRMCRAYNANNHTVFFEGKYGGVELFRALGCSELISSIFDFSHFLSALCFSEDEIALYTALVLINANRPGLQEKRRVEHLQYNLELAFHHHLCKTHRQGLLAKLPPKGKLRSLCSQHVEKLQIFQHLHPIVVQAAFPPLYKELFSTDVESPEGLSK
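Compounds are pin-transferred onto Drosophila Schneider cells expressing a copper-inducible Gal4–ROR gamma transactivation domain fusion. After 1 hr, copper sulfate is added to 700 uM final; luciferase is read 20 hr later.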
ELG1 DNA repair = blocks ELG1-dependent DNA repair in HEK293T cells; HEK293T ELG1-luciferase reporter, luminescence, 16 h; DNA damage induced by 5-fluorouridine; Potency, µM (series often up to 46.1 µM), usual class: inhibitors; 330,000 compounds, 2.3% hits; AID 504467; also: nearly all actives have a fitted effect of over 55% in size
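Step one: seed 2,000 cells per well. Step two: pin-transfer compound or DMSO alongside 5-fluorouridine. Step three: incubate 16 hr, 37 °C, 5% CO2. Step four: add ONE-Glo, wait 30 min, read luminescence.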
Each line names hits and unclear results; the compound was inactive in the other large screens. Calls follow the shape of the dose curve; as a rule, active = well fitted curve in the direction sought with a large enough effect; inconclusive = small, poorly fitted or top-dose-only effect, or another doubt; inactive = no such curve, though single readings can be large; an effect the other way counts as inactive or inconclusive.

Cc1ccccc1N(CC(=O)NCc1ccc2c(c1)OCO2)C(=O)C1CSC(=O)C1 (stereo not given)	none
O=C(Nc1ccc2c(c1)OCO2)C1CCN(C(=O)c2ccc([N+](=O)[O-])cc2)CC1	none
COc1ccc(-c2cc3nc(-c4ccccc4)cc(N4CCC5(CC4)OCCO5)n3n2)cc1	SW480 rerep 23µM, ELG1 DNA repair 21µM
Cc1nn(-c2ccccc2)c(C)c1/C=N/n1c(-c2ccc(C(C)(C)C)cc2)n[nH]c1=S	MCF10A rereplic inconclusive, RORg inh 2.2µM
CCCCc1ccc(Nc2nc(CCC)cc(=O)[nH]2)cc1	SW480 rerep inconclusive, MCF10A rereplic 5.8µM, ELG1 DNA repair inconclusive (no result: VP16 counter)
CCCCNc1cc(F)nc(N)n1	none
CCOC(=O)c1c(C)n(C)c2ccc(OCC(O)Cn3nc(C)cc3C)cc12 (stereo not given)	ELG1 DNA repair 21µM
Cc1ccccc1OCc1nnc(SCC(=O)O)n1Cc1ccccc1	SW480 rerep inconclusive
COc1ccc(NC(=O)CC2CCCCC2)cc1OC	SW480 rerep 7.3µM, MCF10A rereplic 5.8µM, ELG1 DNA repair inconclusive
CCNS(=O)(=O)c1ccc2c(c1)NCC2	SW480 rerep 5.8µM
O=C(Nc1cccc(F)c1)C1CCCN1S(=O)(=O)c1cccc2cccnc12 (stereo not given)	none
CCCn1c(C)cc(/C=C(\C#N)C(=O)OCC(=O)Nc2ccc(OC)c(Cl)c2)c1C	RORg inh inconclusive
COC(=O)c1cn(Cc2ccccc2C)nn1	none
Cc1ccc(C23CC4CC(CC(NC(=O)NCCN(C)C)(C4)C2)C3)cc1	SW480 rerep inconclusive, MCF10A rereplic inconclusive, RORg inh inconclusive
CCc1ccccc1NC(=O)CN(C)C(=O)Cn1ncc(Cl)c(Cl)c1=O	SW480 rerep 6.5µM, MCF10A rereplic 5.8µM, RORg inh inconclusive, ELG1 DNA repair inconclusive
COc1ccc(C(=O)NC(=S)NNC(=O)c2ccccc2O)cc1	MCF10A rereplic 23.1µM
COc1ccc(N2CC(C(=O)Nc3nnc(SCCC4OCCO4)s3)CC2=O)cc1 (stereo not given)	none
COc1cccc(NC(=S)N(CCCN2CCCC2)Cc2cccn2Cc2ccc(Cl)cc2)c1	SW480 rerep inconclusive, VP16 counter inconclusive, RORg inh inconclusive
CCOC(=O)C1CCC2(CC1)C(C#N)=C(N)Oc1n[nH]c(C)c12 (stereo not given)	none
CCN(CC)S(=O)(=O)c1ccc(NC2=NS(=O)(=O)c3ccccc32)cc1	none
O=C(COC(=O)Cc1c[nH]c2ccccc12)Nc1cc(S(=O)(=O)N2CCOCC2)ccc1Cl	none (no result: VP16 counter, RORg inh)
Nn1cnnc1SC1CCCCC1NS(=O)(=O)c1ccccc1 (stereo not given)	VP16 counter 8.9µM
COc1ccc(-c2n[nH]c(=S)n2-c2ccc(C)cc2)cc1	VP16 counter 10µM, RORg inh 0.891µM
Cc1cccc2c1-c1sc(C(=O)N3CCc4ccccc4C3)cc1CO2	MCF10A rereplic inconclusive, VP16 counter inconclusive, RORg inh inconclusive, ELG1 DNA repair inconclusive
Cc1ccccc1-c1cncnc1NCc1cccs1	none (no result: SW480 rerep, MCF10A rereplic, ELG1 DNA repair)
CC(NC(=O)COC(=O)CSc1ccc(F)cc1)c1ccc(F)cc1 (stereo not given)	none (no result: VP16 counter, RORg inh)
CC1(C(=O)N/N=C/c2ccc([N+](=O)[O-])o2)CC1(Br)Br (stereo not given)	SW480 rerep 4.6µM, MCF10A rereplic inconclusive, VP16 counter inconclusive
COc1ccc(C(=O)NC(=S)Nc2ccc(N3CCCC3)cc2)cc1	VP16 counter 7.08µM, RORg inh 2µM, ELG1 DNA repair inconclusive
COCCn1c(C)cc(C(=O)Cn2nc(C(=O)O)c3ccccc3c2=O)c1C	VP16 counter inconclusive, RORg inh 5.62µM, ELG1 DNA repair inconclusive
Cc1ccc(Cl)cc1NC(=O)c1cc(NC(=O)CCCC(=O)O)ccc1N1CCCCC1	none
Cc1nc2cc(NS(=O)(=O)c3ccc(Br)cc3)ccc2n1C	ELG1 DNA repair 21µM
Cc1ccc(-c2nc3cccnc3s2)cc1NC(=O)C1c2ccccc2Oc2ccccc21	VP16 counter 11µM, RORg inh 13µM, ELG1 DNA repair inconclusive
CC(Nc1ccc(Cl)cc1)C(=O)NN (stereo not given)	none
Cc1ccc(Nc2c(F)c(F)c(F)c(F)c2C(=O)O)cc1	RORg inh inconclusive
CCNC(=O)CC1SC(=Nc2ccc(C)c([N+](=O)[O-])c2)N(C)C1=O (stereo not given)	none (no result: VP16 counter, RORg inh, ELG1 DNA repair)
CC(C)(C)NC(=O)CN(Cc1ccc(F)cc1)C(=O)Cn1nnc(-c2ccc(F)cc2)n1	none
Clc1cccc(-c2nc(NCc3cccnc3)c3ccccc3n2)c1	MCF10A rereplic inconclusive, ELG1 DNA repair 7.3µM
COc1ccc(C(=O)C2CCCN(C(=O)c3cc(C4CC4)[nH]n3)C2)c(C)c1 (stereo not given)	SW480 rerep inconclusive, RORg inh inconclusive
CCCN=C(C)c1c(-c2ccccc2)[nH]n(-c2nc3ccccc3s2)c1=O	RORg inh 2.5µM, ELG1 DNA repair inconclusive
CCCOC(=O)c1ccc(Oc2c(-c3ccc(O)cc3O)n[nH]c2C)cc1	MCF10A rereplic inconclusive, RORg inh inconclusive, ELG1 DNA repair inconclusive
CC(C)c1ccc(-c2c(C#N)c(N)nc(SCC(=O)N3CCCCCC3)c2C#N)cc1	ELG1 DNA repair inconclusive
Cc1c(Cl)cccc1NC(=O)CSc1ncnc2c1cnn2CCc1ccccc1	MCF10A rereplic 10µM
Cc1ccc(-n2nnnc2Sc2nc([N+](=O)[O-])nn2C)cc1	SW480 rerep 16.4µM, MCF10A rereplic inconclusive, ELG1 DNA repair inconclusive
Cc1ccc(C(C[N+](=O)[O-])c2c(C)[nH]n(-c3ccccc3)c2=O)cc1 (stereo not given)	SW480 rerep inconclusive, MCF10A rereplic inconclusive, VP16 counter inconclusive, RORg inh inconclusive
CC[C@@H](C)[C@H](NC(=O)C1CCN(C(=O)[C@@H](NS(=O)(=O)c2ccc(C)cc2)C(C)C)CC1)C(=O)O	none
CCCCn1c(N)c(N(CCOC)C(=O)COC(=O)c2ccccc2NCCO)c(=O)[nH]c1=O	none (no result: VP16 counter, RORg inh, ELG1 DNA repair)
O=[N+]([O-])c1ccc(N2CCN(CCOc3nonc3-c3ccccc3)CC2)c(Cl)c1	none
Cc1cnc(C(=O)N2CCN(S(=O)(=O)c3cc(C(F)(F)F)cc(C(F)(F)F)c3)CC2)cn1	none (no result: VP16 counter, RORg inh, ELG1 DNA repair)
Cc1ccc2nc(Nc3ncc4c(n3)CCCC4=O)nc(C)c2c1	none (no result: SW480 rerep, MCF10A rereplic)
CNc1ncncc1-c1ccccc1C	none (no result: SW480 rerep, MCF10A rereplic, ELG1 DNA repair)
CCOc1ccc2nc(NC(=O)c3ccc(OC)c(S(=O)(=O)N4CCOCC4)c3)sc2c1	ELG1 DNA repair 13µM
CCN1CCN(Cc2ccc(NC(=O)c3cc(NC(=O)c4cnn(-c5ccccc5)c4N)cc(OC)c3)cc2C(F)(F)F)CC1	MCF10A rereplic 15µM
COc1cc(CNc2ncnc3ccc(-c4c(C)noc4C)cc23)cc(OC)c1OC	none (no result: SW480 rerep, MCF10A rereplic, ELG1 DNA repair)
COC(=O)[C@@]1(Cc2ccc(F)cc2)[C@H]2c3cc(C(=O)N(C)C)n(Cc4ccc(C)c(F)c4F)c3C[C@H]2CN1C(=O)c1ccccc1	none (no result: SW480 rerep, MCF10A rereplic, ELG1 DNA repair)
O=C(c1ccc(=O)n(Cc2ccccc2)n1)N1CCN(C/C=C/c2ccccc2)CC1	ELG1 DNA repair 16µM
CCOC(=O)Cn1c2c(c(=N)c3c1CCC3)CCCC2	none
